Test results from PubChem BioAssay AID1159580 (chemical genetic matrix, 2015).
“And” between values parts separate entries of the source, which are not always exact repeats. Identical values can stand only once. The campaign covered roughly 5,500 compounds. About 2,000 (36%) were called active. Inconclusive results (about 18%) are left out. Cut-off read from the data, not from the text of the source: active = normalized growth mostly below about 0.91 (no sharp cut-off); inconclusive = no clear call, values can overlap the other calls; inactive = mostly above about 0.92. This is one part of the list. Some structures have more than one record in an assay (separate samples or runs), and their calls can disagree.

Experiment: chemical genetic growth profiling, strain panel (AID 1159580);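 note: tested at 20 µM; growth read once vehicle control cultures reached saturation at 30 °C; 1 = growth at the plate median or of vehicle wells; lower values mean less growth of the strain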
Conditions: growth OD

Measured: normalized growth

O=c1cc(-c2ccccc2)oc2cc(O)cc(O)c12
0.962 (inactive) and 0.886 (active): S. cerevisiae deletion strains, locus YPL240C, strain hsp82, stronger effect = lower value
0.97 (inactive) and 0.877 (active): S. cerevisiae deletion strains, locus YNL322C, strain KRE1 (second series), stronger effect = lower value
inactive: S. cerevisiae deletion strains, locus YJR075W, strain HOC1, stronger effect = lower value 0.924 | S. cerevisiae deletion strains, locus YKL068W, stronger effect = lower value 0.943 | S. cerevisiae deletion strains, locus YKL190W, strain CNB1, stronger effect = lower value 0.941 | S. cerevisiae deletion strains, locus YLL001W, strain dnm1, stronger effect = lower value 0.94 and 0.905 | S. cerevisiae deletion strains, locus YLR039C, strain RIC1, stronger effect = lower value 0.715 | S. cerevisiae deletion strains, locus YLR058C, strain SHM2, stronger effect = lower value 0.965 | S. cerevisiae deletion strains, locus YLR102C, strain apc9, stronger effect = lower value 0.947 | S. cerevisiae deletion strains, locus YLR262C, strain YPT6, stronger effect = lower value 0.684 | S. cerevisiae deletion strains, locus YLR330W, strain CHS5, stronger effect = lower value 0.972 | S. cerevisiae deletion strains, locus YLR342W, strain FKS1 (second series), stronger effect = lower value 0.862 | S. cerevisiae deletion strains, locus YLR370C, strain arc18, stronger effect = lower value 0.958 and 0.933 | S. cerevisiae deletion strains, locus YLR371W, strain rom2, stronger effect = lower value 0.951 | S. cerevisiae deletion strains, locus YLR384C, strain iki3, stronger effect = lower value 0.938 and 0.931 | S. cerevisiae deletion strains, locus YML016C, strain PPZ1, stronger effect = lower value 0.985 | S. cerevisiae deletion strains, locus YML120C, strain ndi1, stronger effect = lower value 0.944 and 0.942 | S. cerevisiae deletion strains, locus YML124C, strain tub3, stronger effect = lower value 0.952 | S. cerevisiae deletion strains, locus YMR078C, strain ctf18, stronger effect = lower value 0.928 | S. cerevisiae deletion strains, locus YMR125W, strain sto1, stronger effect = lower value 0.929 and 0.907 | S. cerevisiae deletion strains, locus YMR129W, stronger effect = lower value 0.94 | S. cerevisiae deletion strains, locus YMR223W, strain ubp8, stronger effect = lower value 0.906 | S. cerevisiae deletion strains, locus YMR263W, strain SAP30, stronger effect = lower value 0.927 | S. cerevisiae deletion strains, locus YNL067W, strain RPL9B, stronger effect = lower value 0.898 | S. cerevisiae deletion strains, locus YNL128W, strain TEP1, stronger effect = lower value 0.972 | S. cerevisiae deletion strains, locus YNL153C, strain GIM3, stronger effect = lower value 0.931 | S. cerevisiae deletion strains, locus YNL183C, strain NPR1, stronger effect = lower value 0.894 | S. cerevisiae deletion strains, locus YNL250W, strain rad50, stronger effect = lower value 0.925 | S. cerevisiae deletion strains, locus YNL322C, strain KRE1, stronger effect = lower value 0.978 | S. cerevisiae deletion strains, locus YNR049C, strain mso1, stronger effect = lower value 0.966 and 0.944 | S. cerevisiae deletion strains, locus YNR052C, strain pop2, stronger effect = lower value 0.944 | S. cerevisiae deletion strains, locus YOL006C, strain TOP1, stronger effect = lower value 0.686 | S. cerevisiae deletion strains, locus YOL012C, strain htz1 0.62 | S. cerevisiae deletion strains, locus YOR001W, strain rrp6, stronger effect = lower value 0.941 and 0.903 | S. cerevisiae deletion strains, locus YOR061W, strain CKA2, stronger effect = lower value 0.98 | S. cerevisiae deletion strains, locus YOR069W, strain VPS5, stronger effect = lower value 0.988 | S. cerevisiae deletion strains, locus YOR080W, strain dia2, stronger effect = lower value 0.97 and 0.934 | S. cerevisiae deletion strains, locus YOR136W, strain idh2, stronger effect = lower value 0.968 | S. cerevisiae deletion strains, locus YOR231W, strain MKK1, stronger effect = lower value 0.905 | S. cerevisiae deletion strains, locus YOR265W, strain rbl2, stronger effect = lower value 0.947 and 1.01 | S. cerevisiae deletion strains, locus YOR316C, strain cot1, stronger effect = lower value 0.945 | S. cerevisiae deletion strains, locus YPL055C, strain LGE1, stronger effect = lower value 0.91 | S. cerevisiae deletion strains, locus YPL106C, strain sse1, stronger effect = lower value 0.911 and 0.879 | S. cerevisiae deletion strains, locus YPL241C, strain CIN2, stronger effect = lower value 0.985 | S. cerevisiae deletion strains, locus YPL256C, strain CLN2, stronger effect = lower value 0.891 | S. cerevisiae deletion strains, locus YPR119W, strain clb2, stronger effect = lower value 0.937 | S. cerevisiae deletion strains, locus YPR141C, strain kar3, stronger effect = lower value 0.942 | S. cerevisiae deletion strains, locus YPR167C, strain met16, stronger effect = lower value 0.947 | S. cerevisiae deletion strains, strain wtn01, stronger effect = lower value 0.912 | S. cerevisiae strains, strain wild type, stronger effect = lower value 0.956
0.946 (inactive) and 0.915 (active): S. cerevisiae deletion strains, locus YLL041C, strain sdh2, stronger effect = lower value
0.912 (inactive) and 0.807 (active): S. cerevisiae deletion strains, locus YOR083W, strain WHI5, stronger effect = lower value
0.901 (inactive) and 0.85 (active): S. cerevisiae deletion strains, locus YOR290C, strain snf2, stronger effect = lower value
0.943 (inactive) and 0.867 (active): S. cerevisiae deletion strains, locus YLR027C, strain aat2, stronger effect = lower value
0.908 (inactive) and 0.809 (active): S. cerevisiae deletion strains, locus YKL160W, strain elf1, stronger effect = lower value
0.954 (inactive) and 0.871 (active): S. cerevisiae deletion strains, locus YNL209W, strain ssb2, stronger effect = lower value
0.97 (inactive) and 0.818 (active): S. cerevisiae deletion strains, locus YNL248C, strain rpa49, stronger effect = lower value
active: S. cerevisiae deletion strains, locus YKL009W, strain mrt4, stronger effect = lower value 0.667 | S. cerevisiae deletion strains, locus YKL085W, strain MDH1 (second series), stronger effect = lower value 0.888 | S. cerevisiae deletion strains, locus YKL085W, strain MDH1, stronger effect = lower value 0.888 | S. cerevisiae deletion strains, locus YKR001C, strain vps1, stronger effect = lower value 0.813 | S. cerevisiae deletion strains, locus YLR113W, strain HOG1, stronger effect = lower value 0.831 | S. cerevisiae deletion strains, locus YLR262C, strain YPT6 (second series), stronger effect = lower value 0.677 and 0.514 | S. cerevisiae deletion strains, locus YLR268W, strain sec22, stronger effect = lower value 0.837 | S. cerevisiae deletion strains, locus YLR320W, strain mms22, stronger effect = lower value 0.837 and 0.73 | S. cerevisiae deletion strains, locus YLR418C, strain cdc73, stronger effect = lower value 0.761 | S. cerevisiae deletion strains, locus YML032C, strain rad52, stronger effect = lower value 0.87 | S. cerevisiae deletion strains, locus YMR058W, strain fet3, stronger effect = lower value 0.893 and 0.653 | S. cerevisiae deletion strains, locus YMR205C, strain PFK2, stronger effect = lower value 0.87 and 0.693 | S. cerevisiae deletion strains, locus YMR307W, strain GAS1, stronger effect = lower value 0.551 | S. cerevisiae deletion strains, locus YNL071W, strain lat1, stronger effect = lower value 0.891 and 0.727 | S. cerevisiae deletion strains, locus YNL233W, strain BNI4, stronger effect = lower value 0.869 | S. cerevisiae deletion strains, locus YNL271C, strain bni1, stronger effect = lower value 0.904 | S. cerevisiae deletion strains, locus YNL298W, strain CLA4, stronger effect = lower value 0.893 | S. cerevisiae deletion strains, locus YNL307C, strain MCK1, stronger effect = lower value 0.834 | S. cerevisiae deletion strains, locus YOL147C, strain pex11, stronger effect = lower value 0.929 | S. cerevisiae deletion strains, locus YOR144C, strain elg1, stronger effect = lower value 0.932 | S. cerevisiae deletion strains, locus YOR184W, strain ser1, stronger effect = lower value 0.761 | S. cerevisiae deletion strains, locus YOR270C, strain vph1, stronger effect = lower value 0.746 and 0.518 | S. cerevisiae deletion strains, locus YPL051W, strain arl3, stronger effect = lower value 0.905 and 0.701 | S. cerevisiae deletion strains, locus YPR163C, strain tif3, stronger effect = lower value 0.883
0.926 (inactive) and 0.776 (active): S. cerevisiae deletion strains, locus YPL078C, strain atp4, stronger effect = lower value
0.957 (inactive) and 0.875 (active): S. cerevisiae deletion strains, locus YOR070C, strain gyp1, stronger effect = lower value
0.944 (inactive) and 0.828 (active): S. cerevisiae deletion strains, locus YLR221C, strain rsa3, stronger effect = lower value
0.94 (inactive) and 0.912 (active): S. cerevisiae deletion strains, locus YKR026C, strain gcn3, stronger effect = lower value
0.915 (inactive) and 0.802 (active): S. cerevisiae deletion strains, locus YOR106W, strain vam3, stronger effect = lower value
0.936 (inactive) and 0.919 (active): S. cerevisiae deletion strains, locus YLL026W, stronger effect = lower value
0.882 (inactive) and 0.838 (active): S. cerevisiae deletion strains, locus YLR357W, strain rsc2, stronger effect = lower value
0.943 (inactive) and 0.912 (active): S. cerevisiae deletion strains, locus YKR091W, strain srl3, stronger effect = lower value
0.934 (inactive) and 0.871 (active): S. cerevisiae deletion strains, locus YMR231W, strain pep5, stronger effect = lower value
0.924 (inactive) and 0.838 (active): S. cerevisiae deletion strains, locus YLR258W, strain gsy2, stronger effect = lower value
0.946 (inactive) and 0.903 (active): S. cerevisiae deletion strains, locus YLR342W, strain FKS1, stronger effect = lower value
